# PLK1 PBD inh: qHTS for Inhibitors of PLK1-PDB (polo-like kinase 1 - polo-box domain): Primary Screen; hit rate 2.8% among 360,000; Potency, µM, for the others: max response, negative = inhibition, actives largely listed as inhibitors; Plk1 PBD binding of FITC phosphopeptide, fluorescence polarization; further: series mostly up to about 57 µM; nearly all actives have a fitted effect of over 65% in size
# Sfp PPTase inh: qHTS Assay for Inhibitors of Bacillus subtilis Sfp phosphopantetheinyl transferase (PPTase). Biochemical Sfp PPTase activity, qHTS. Potency, µM, inactives show largest response in the series, negative = inhibition, usual class: inhibitors. hit rate 3.5% among 310,000;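 further: the enzyme is Sfp with the accession as filed and its product quenches rhodamine fluorescence; 0% = enzyme reaction without inhibitor and -100% = no enzyme wells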
#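 After 15 min at room temperature with compound, 15 nM Sfp received 5 uM rhodamine-CoA plus 12.5 uM BHQ-2-ybbR (50 mM Hepes pH 7.6, 10 mM MgCl2). Rate came from the fluorescence difference over 30 min, ex 525/em 598 nm.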
# VDR inhibitor: Inhibitors of the vitamin D receptor (VDR): qHTS; hit rate 0.93% among 400,000; AID 504847, 2011; Vitamin D3 receptor (Homo sapiens), P11473; Potency, µM, for inactives: max response, negative = inhibition, actives largely listed as inhibitors; VDR-SRC2-3 peptide fluorescence polarization, 2 h
#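 Measured by FP: displacement of SRC2-3 coactivator peptide from VDR by library compounds, following a two-hour ambient incubation.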
# IDH1 R132H inh: qHTS for Inhibitors of mutant isocitrate dehydrogenase 1 (IDH1): qHTS; IDH1-R132H enzyme, NADPH consumption, diaphorase/resazurin fluorescence; Potency, µM (titrated, usually from 76.6 µM), for inactives: top-dose activity change, negative = inhibition, hits mostly inhibitors; hit rate 0.093% among 390,000; AID 602179, 2012; further: nearly all actives have a fitted effect of over 65% in size
# Target sequence (O75874 whole entry R132H, stated change not applied): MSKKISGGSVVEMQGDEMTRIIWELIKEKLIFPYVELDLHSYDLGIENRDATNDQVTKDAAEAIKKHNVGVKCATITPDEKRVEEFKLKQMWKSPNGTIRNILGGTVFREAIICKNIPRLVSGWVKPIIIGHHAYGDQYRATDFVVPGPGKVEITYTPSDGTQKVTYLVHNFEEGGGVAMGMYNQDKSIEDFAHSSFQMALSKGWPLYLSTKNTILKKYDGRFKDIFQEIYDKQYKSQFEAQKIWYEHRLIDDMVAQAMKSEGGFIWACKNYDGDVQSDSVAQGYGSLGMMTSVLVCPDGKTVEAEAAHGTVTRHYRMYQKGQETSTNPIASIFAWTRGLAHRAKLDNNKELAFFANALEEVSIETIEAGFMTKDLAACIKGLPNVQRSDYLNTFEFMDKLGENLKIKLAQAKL
#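 IDH1-R132H (0.5 ug/mL) preincubated 30 min with compound, then NADPH (0.016 mM) and alpha-KG (2 mM) added; 80 min at RT, pH 7.5. Remaining NADPH coupled via diaphorase/resazurin to fluorescence (540/590 nm); concentration-response curves normalized to no-enzyme control.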
# TrxR1 inh: qHTS Assay for Inhibitors of Mammalian Selenoprotein Thioredoxin Reductase 1 (TrxR1): qHTS. Thioredoxin reductase 1, cytoplasmic (Rattus norvegicus), O89049. recombinant rTrxR1, NADPH fluorescence consumption, selenite substrate. Potency, µM (doses to about 114 µM), inactives show top-dose activity change, negative = inhibition, actives largely listed as inhibitors. hit rate 1% among 390,000. AID 588453, 2011; further: nearly all actives have a fitted effect of over 65% in size
#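 Rat TrxR1 (90 nM in the dispensed reagent) was pre-reduced with 400 uM NADPH for 5 min at room temperature, then incubated with compound for 15 min. After 400 uM selenite was added, NADPH fluorescence (Ex 340/Em 450 nm) was followed for 8 min.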
# TrxR1 substrate: qHTS Assay for Substrates of Mammalian Selenoprotein Thioredoxin Reductase 1 (TrxR1): qHTS | Thioredoxin reductase 1, cytoplasmic (Rattus norvegicus), O89049 | purified TrxR1 substrate turnover, NADPH consumption readout | Potency, µM (top dose mostly 114 µM), for the others: top-dose activity change, negative = substrate turnover | hit rate 0.01% among 390,000; further: nearly all actives have a fitted effect of over 50% in size
#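 Rat TrxR1, dispensed at 90 nM, was prereduced with 400 uM NADPH (final) for 5 min at ~22 deg C, then incubated with compound 15 min before 400 uM selenite. A first-read NADPH fluorescence drop versus no-compound background flagged substrates.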
# Numbers without * were called inactive; ? = inconclusive; . = not tested or not shown; ! = a repeat was not active; [ ] = another dose, or the depositor's remark. Only some compounds are listed: those with a hit (about 5.2% of all), similar ones and a draw of the others. The call rests on the fitted dose curve; in most records, active means well fitted curve in the direction sought with a large enough effect; inconclusive means small, poorly fitted or top-dose-only effect, or another doubt; inactive means no such curve, though single readings can be large; an effect the other way counts as inactive or inconclusive. Unless noted, on the % scale 0 is the no-effect control and ±100 the full control effect; potency means the concentration at half of the fitted maximal effect.
SMILES,PLK1 PBD inh,Sfp PPTase inh,VDR inhibitor,IDH1 R132H inh,TrxR1 inh,TrxR1 substrate
COc1cc(CN2c3ccc(Br)cc3C(=O)CS2(=O)=O)cc(OC)c1,.,.,.,.,?,-5%
COc1ccc(N2CCN(C(=O)CS(=O)(=O)c3cccc4nsnc34)CC2)cc1,.,.,-4%,-1%,-9%[57.1 µM],-7%[57.1 µM]
CCCOc1ccc(C(=O)NNC(=S)NC(=O)c2cccs2)cc1,30µM*,28%,-21%,2%,-24%,-15%
CCOCCCn1c(=S)[nH]c2cc(C(=O)NCCOC)ccc2c1=O,-2%,79µM*,2%,4%,-1%,1%
Cc1cc(C(F)F)nn1CC(=O)NC1C(=O)N2C(C(=O)O)=C(CSc3nnnn3C)CSC12 (stereo not drawn),-19%,56µM*,8%,0%,-33%,6%
CSc1nc2c(c(=O)[nH]c(=O)n2C)n1Cc1ccccc1Cl,-14%,8%,-14%,-3%,14%,-2%
O=C(COC(=O)c1ccc([N+](=O)[O-])o1)NC1CCCC1,-19%,.,6%,1%,?,-2%
C=C1C[C@@H]2C[C@@H]2CN(S(=O)(=O)c2ccc(C)cc2)[C@@H]1COCc1ccccc1,1%,.,.,.,.,.
CCOC(=O)c1cnc(-n2cc(C)cn2)nc1NCc1ccc2c(c1)OCO2,1%,79µM*,4%,3%,11%,9%
O=C(Nc1cnn(Cc2ccc(F)cc2)c1)c1cnn2c(C(F)F)cc(-c3ccccc3)nc12,-23%,14µM*,11%,0%,4%,-3%
CCOC(=O)C1=C(CN2CCN(c3cc(C)ccc3C)CC2)NC(=O)NC1c1ccccc1 (stereo not drawn),.,.,1%,-7%,23%,-1%
O=C(N/C=C/c1ccccc1)Nc1ccc(Cl)cc1,-13%,-4%,12%,1%,-8%,-5%
COCCCNC(=O)CCC(=O)N1Cc2ccccc2Oc2ncccc21,.,.,5%,9%,10%,4%
CNC(=O)NC(=O)C(NC1CCCc2ccccc21)c1ccccc1 (stereo not drawn),4%,7%,-9%,-3%,13%,2%
O=C(O)CCCCCCCCCCP(=O)(c1ccccc1)c1ccccc1,-8%,26%,15%,-1%,14%,4%
COc1ccccc1CNC(=O)CCC1N=C2c3ccccc3N=C(SCC(=O)Nc3ccc(F)cc3)N2C1=O (stereo not drawn),.,.,13%,3%,1%[57.1 µM],4%[57.1 µM]
CC1(C(=O)NCCC#N)CCN1C(=O)C1(c2ccccc2)CCCC1 (stereo not drawn),-5%,.,.,.,.,.
CC(C)CCN1C(=O)c2ccc(C(=O)Nc3cc(C(=O)O)cc(C(=O)O)c3)cc2C1=O,-5%,11%,-7%,6%,11%[57.1 µM],7%[57.1 µM]
CCC(C(=O)Nc1cc(F)ccc1F)n1nc(-c2cc(C)ccc2C)ccc1=O (stereo not drawn),.,.,2%,2%,16%,0%
Cc1cc(OCc2cc(C(=O)N(C)CC3CCOCC3)no2)cc(C)c1Cl,27µM*,11%,?,-4%,2%,-11%
CCCc1cc(C(=O)Nc2sc(C)c(CC)c2C#N)no1,27µM*,56µM*,?,5%,17%[57.1 µM],-7%
Cc1nn(-c2ccccc2)c(C)c1/C=N\N1CCN(c2ccc(Cl)cc2)CC1,-6%,25µM*,10%,2%,18%[57.1 µM],6%[57.1 µM]
CC(NS(=O)(=O)c1ccccc1)C(=O)Nc1nccs1 (stereo not drawn),21µM*,6%,0%,4%,-2%,-12%
COc1ccc(CCNC(=O)c2ccc3nc(-c4ccco4)c(-c4ccco4)nc3c2)cc1OC,27µM*,10µM*,79µM*,-3%,2.5µM*,-4%
Cc1nn(CC(O)CN2c3ccccc3Sc3ccccc32)c(C)c1Br (stereo not drawn),3.8µM*,12%,?,2%,3%[57.1 µM],-11%[57.1 µM]
SMILES,PLK1 PBD inh,Sfp PPTase inh,VDR inhibitor,IDH1 R132H inh,TrxR1 inh,TrxR1 substrate
CN(C)C(=O)Nc1ccc(Oc2ccc(Cl)cc2)cc1,.,9%,2%,.,.,.
CC(C)Nc1nc2ccccc2c(=O)[nH]1,21µM*,6%,?,6%,19%[57.1 µM],8%[57.1 µM]
O=C1/C(=C/c2cccnc2)Oc2cc(OS(=O)(=O)c3ccccc3)ccc21,-21%,-24%,50µM*,?,-2%,-5%
Cc1cc2nc3c(=O)n(CCc4ccccc4)c(=O)[nH]c3nc2cc1N,2.7µM*,7.9µM*,-27%,5%,21%,2%
Cc1ccccc1NC(=O)CSc1ccc(-c2cccnc2)nn1,-3%,11%,3%,-1%,6%,1%
CC(=C\c1ccccc1)/C=C1/SC(=S)N(CCC(=O)O)C1=O,-30%,?,-22%,-4%,-5%,-10%
CSc1nc2ccc3nc(NC(=O)c4ccc(C)cc4)sc3c2s1,-2%,3%,-10%,1%,18%,9%
CC(=O)Nc1ccc(-c2ccnc3c2CC(C)(C(=O)NCc2ccncc2)O3)cc1 (stereo not drawn),-4%,.,.,.,.,.
CC(=O)OCC1=C(C(=O)O)N2C(=O)C(NC(=O)c3ccc(F)cc3)C2SC1 (stereo not drawn),-11%,2%,-13%,-12%,?,-2%
COc1cc2nc3c(c([Si](C)(C)C(C)(C)C)c2cc1OC)Cn1c-3cccc1=O,.,79µM*,.,.,.,.
COc1cc(CNCc2ccccn2)ccc1OCC(N)=O,-1%,89µM*,1%,5%,23%,12%
CC(=O)c1ccc(-c2c(C3C4C=CCC(C)C4C(=O)N3Cc3ccccc3)ccc3ccccc23)cc1 (stereo not drawn),.,1%,-19%,.,-7%,-6%
O=C(CS(=O)CC(=O)N(c1cccc(F)c1)C(C(=O)NC1CCCCC1)c1ccco1)Nc1ccc(F)cc1 (stereo not drawn),3%,13%,10%,-10%,2%,-6%
COc1cc(/C=C2/S/C(=N/S(=O)(=O)c3ccccc3)NC2=O)c([N+](=O)[O-])cc1OC,27µM*,79µM*,-8%,0%,-15%[57.1 µM],-11%[57.1 µM]
O=C(Oc1ccc(=O)n(-c2ccccc2)n1)c1ccc(F)cc1,?,3%,?,0%,?,8%
CC(=O)c1ccc(S(=O)(=O)NCC(=O)NC(c2nc3ccccc3[nH]2)C(C)C)cc1 (stereo not drawn),19µM*,.,?,-22%,12%,-5%
COc1ccc(CN2CCC(N(CCc3ccccc3)Cc3ccccc3)CC2)c(OC)c1,-6%,40µM*,-22%,6%,16%[57.1 µM],-8%
O=C(COc1cccc(F)c1)Nc1nc(-c2ccccn2)cs1,11µM*,.,.,1%,.,.
OCC1OC(C#Cc2ccccc2)C=CC1O (stereo not drawn),.,16%,.,.,.,.
CCCn1c(C(CO)Nc2nc(C)cs2)nc2ccccc21 (stereo not drawn),-12%,6%,0%,11%,?,1%
